Target: NPR1
Test: pooled miR-30 sensor sort-seq; sequence = guide strand
Conditions: shRNA
Also: reference of the scale not given here.

Sequence	sensor-assay potency score (higher = more potent)
TTGTAGTTCAGTACAACCCTGA	0.392
TTCGGTTCCACATCCGCTGAGT	0.0187
TTCTCCAGCTGCATCTTCCTGT	-0.0836
TAGACTCCATTCTTGAGGCTGT	0.414
TATAATATGCTGTCTTGGCAAA	-1.35
TTCCTGTATATGAAGAAGGAGA	-1.29
TTTCGTGTCAGCTCAATGCGTT	0.0994
TTGTCCAGGATGTTGCTGCTGT	-0.0226
ATACTCGTCCTTGACACCGAAG	-1.26
TCATTGGTGAGTGAGTACCGGA	-1.01
TTAGACTCCATTCTTGAGGCTG	0.316

Target: NPSR1
Test: as above
Conditions: shRNA

Sequence	sensor-assay potency score (higher = more potent)
TTGCTTTTAATCCAAATAGTTC	-1.33
TTAAAGGAGTAGTAGAAGGAAC	-1.01
TGAATCGCCAATTAATATCTGT	-0.0374
TTTCAGTGCAAGCCACTGGGGA	-0.49
TTTTAATCCAAATAGTTCGGAT	-0.423
TTTGAGATGAGTCCTCGGTTAT	-1.18
TTGGACAGTGTCCTCTTCCCAA	-1.13

From the OligoGym collection
